Laboratory results as given in PubChem BioAssay (NCATS).
Records with an inconclusive call do not appear. Where a call stands in place of a potency, no number is given. Calls of active or inactive are those of the source. Calls come from the whole dose curve; as a rule, active = well fitted inhibition curve with a large enough effect; inconclusive = small, poorly fitted or top-dose-only effect; inactive = flat fitted curve, though single readings scatter.

molecular target: Calcium and integrin-binding protein 1 (Homo sapiens) (UniProt Q99828); test: Primary qHTS for Identification of Calcium Integrin Binding Protein 1 (CIB1) Competitor (AID 1508620); details: CIB1-GST / FITC-alphaIIb peptide fluorescence polarization; series mostly up to 114 µM;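 note: GST tagged CIB1 binding a fluorescein labelled alphaIIb integrin peptide tracer; top concentration of the series differs between compounds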
Sequence (Q99828 whole entry, looked up): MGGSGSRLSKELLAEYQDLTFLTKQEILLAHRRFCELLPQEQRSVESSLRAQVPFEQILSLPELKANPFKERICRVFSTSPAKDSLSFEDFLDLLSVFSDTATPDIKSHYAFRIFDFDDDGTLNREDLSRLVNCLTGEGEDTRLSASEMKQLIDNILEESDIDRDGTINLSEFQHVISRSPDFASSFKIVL
How it was run: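 Fluorescence polarization competition: CIB1-GST (1 uM final) preincubated with compound 15 min at room temperature, then FITC-labeled alphaIIb peptide (100 nM final) added for another 15 min. Polarization read at Ex 480/Em 540.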

Row | SMILES | Potency
1 | Cn1c2cc(B(O)O)sc2c2cnn(Cc3ccc(F)cc3F)c(=O)c21 | inactive
2 | CC(=O)Nc1cc2c(s1)CNCC2 | inactive
3 | S=P(c1ccccc1)(c1ccccc1)c1c[n+](C/C=C/c2ccccc2)c2ccccn12 | inactive
4 | Cc1ccc(NS(=O)(=O)c2cc3c(cc2NC(C)C)NC(=O)CC3)cc1C | inactive
5 | C[C@@H](O)c1ccc(-c2ccc3ncnc(NCc4cccs4)c3c2)o1 | inactive
6 | COC/C=C/c1cc(F)c(S(=O)(=O)N2CCN(S(=O)(=O)c3ccc4c(c3)OCCO4)CC2)cc1F | inactive
7 | CS(=O)(=O)N1CCN(c2nc(-c3ccc(Br)cc3)cs2)CC1 | inactive
8 | CN1C(=O)CCc2cc(S(=O)(=O)Nc3ccc(Cl)c(Cl)c3)ccc21 | inactive
9 | Cc1cc(-c2ccccc2)n2ncc(C(=O)Nc3ccccc3Sc3ccccc3)c2n1 | inactive
10 | Cc1cc(NC(=O)Nc2nnc(C3CCCCC3)s2)ccc1Br | inactive
11 | Cc1ccc(CNc2ncnc3ccc(-c4sc(C)nc4C)cc23)o1 | inactive
12 | CC(C)c1ccccc1-c1nc(NCc2ccc(-c3cccnc3)cc2)c2cccn2n1 | inactive
13 | Cc1cc(N[S+](=O)([O-])c2cc3c(cc2Cl)CCC(=O)N3)ccc1Br | inactive
14 | Cc1cc2c(s1)c1cnn(Cc3ccc(C#N)cc3)c(=O)c1n2C | inactive
15 | COC(=O)c1ccc(O)c2ncc(NC3CCNCC3)cc12 | inactive
16 | O=C(Cc1ccc(Cl)c(Cl)c1)Nc1ccc([S+](=O)([O-])Nc2ccccn2)cc1 | inactive
17 | O=S(=O)(c1ccc2c(c1)OCCO2)N1CCN(S(=O)(=O)c2ccccc2Cl)CC1 | inactive
